About 7,900 targets were measured; listed, in parts, are those with a hit and a random draw of the rest. About 0.6% of all pairs of compound and target were hits. A number with no mark means an inactive call.
How the values were obtained:
Assay in all cases: log2 fold change, soluble protein after heating vs DMSO (PISA); higher = thermal stabilisation; K562 cells, 10 uM, 30 min; active = over 0.2 and 3.5 SD of the protein, either way, in both replicates (recomputed)
[1] = compound: CC[C@@H]1C(=O)N(C)c2cnc(Nc3ccc(C(=O)NC4CCN(C)CC4)cc3OC)nc2N1C1CCCC1
In short: (§1)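 K562 cells at 2×10^6 cells/mL were treated for 30 min with 10 μM compound, and aliquots were heated for 3 min over 48°C-58°C before pooling. Extraction used PBS with 0.5% NP-40 at 4°C, and soluble protein was the supernatant after 21,000xg for 90 min, measured by TMTpro 16plex LC-MS/MS with channel sums equalised. Thermal stability values, relative to control samples and from duplicates, are log2 fold changes.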

volasertib = compound: CC[C@@H]1C(=O)N(C)c2cnc(Nc3ccc(C(=O)N[C@H]4CC[C@H](N5CCN(CC6CC6)CC5)CC4)cc3OC)nc2N1C(C)C [volasertib]
In short: as §1

[2] = compound: CC[C@H](C)N1C=C(C2=C(C=C(C=C21)C3=CN=C(C=C3)N4CCNCC4)C(=O)NCC5=C(C=C(NC5=O)C)C)C
In short: as §1

epoxomicin = compound: CC[C@H](C)[C@@H](C(=O)N[C@@H]([C@@H](C)O)C(=O)N[C@@H](CC(C)C)C(=O)[C@]1(CO1)C)NC(=O)[C@H]([C@@H](C)CC)N(C)C(=O)C [epoxomicin]
In short: as §1

[3] = compound: CCn1c(C(=O)N(C2CC2)C2CC2)cc2c3c(ncn3C)c(Nc3cc(C)n(C)n3)nc21
In short: as §1

[4] = compound: CCn1cc(-c2ccnc3[nH]c(-c4cccc(CN(C)C)c4)cc23)c(-c2ccc(NC(=O)N(C)C)cc2)n1
In short: as §1

[5] = compound: CN(C)CC(=O)Nc1ccc2[nH]c(=O)c3ccccc3c2c1
In short: as §1

rosiglitazone = compound: CN(CCOC1=CC=C(C=C1)C[C@H]2C(=O)NC(=O)S2)C3=CC=CC=N3 (racemic) [rosiglitazone]
In short: as §1

[6] = compound: CN1C2=C(C3=C1C(=O)N(N=C3)CC4=CC(=CC=C4)N)SC(=C2)S(=O)C
In short: as §1

[7] = compound: CN1CCC(CNc2ccc3ncc(-c4cccc(OC(F)(F)F)c4)n3n2)CC1
In short: as §1

Sequence of UniProt Q9BQY4 (Q9BQY4 whole entry, looked up): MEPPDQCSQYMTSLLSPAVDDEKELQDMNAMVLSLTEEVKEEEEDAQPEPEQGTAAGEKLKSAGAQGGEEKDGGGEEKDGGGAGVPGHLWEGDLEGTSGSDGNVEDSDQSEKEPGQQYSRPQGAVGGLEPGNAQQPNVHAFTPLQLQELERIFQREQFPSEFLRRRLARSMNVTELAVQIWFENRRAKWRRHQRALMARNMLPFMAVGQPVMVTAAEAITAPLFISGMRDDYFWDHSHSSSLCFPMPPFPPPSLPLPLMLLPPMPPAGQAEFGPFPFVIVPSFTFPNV
Sequence of UniProt P49756 (P49756 whole entry, looked up): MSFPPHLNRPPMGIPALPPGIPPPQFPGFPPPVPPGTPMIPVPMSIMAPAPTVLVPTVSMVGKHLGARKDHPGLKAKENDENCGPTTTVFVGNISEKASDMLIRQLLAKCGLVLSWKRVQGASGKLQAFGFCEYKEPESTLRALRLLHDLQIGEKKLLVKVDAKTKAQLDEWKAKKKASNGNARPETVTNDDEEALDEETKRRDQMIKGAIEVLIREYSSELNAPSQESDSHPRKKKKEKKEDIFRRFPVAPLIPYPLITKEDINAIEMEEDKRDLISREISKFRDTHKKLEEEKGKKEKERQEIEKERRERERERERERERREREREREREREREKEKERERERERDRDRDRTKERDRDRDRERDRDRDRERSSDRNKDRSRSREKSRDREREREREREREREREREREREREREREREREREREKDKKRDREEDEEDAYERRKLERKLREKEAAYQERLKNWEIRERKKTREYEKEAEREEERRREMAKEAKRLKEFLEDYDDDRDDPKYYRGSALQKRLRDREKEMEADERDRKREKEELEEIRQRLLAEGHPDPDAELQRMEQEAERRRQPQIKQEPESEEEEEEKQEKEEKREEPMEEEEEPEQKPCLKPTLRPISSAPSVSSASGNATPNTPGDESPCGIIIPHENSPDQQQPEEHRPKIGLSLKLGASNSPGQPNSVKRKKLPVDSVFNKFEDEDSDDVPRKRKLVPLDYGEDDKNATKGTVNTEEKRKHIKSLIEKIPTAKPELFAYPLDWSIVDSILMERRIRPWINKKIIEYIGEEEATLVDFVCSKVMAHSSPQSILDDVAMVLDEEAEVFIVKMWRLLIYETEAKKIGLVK
Sequence of UniProt P62070 (P62070 whole entry, looked up): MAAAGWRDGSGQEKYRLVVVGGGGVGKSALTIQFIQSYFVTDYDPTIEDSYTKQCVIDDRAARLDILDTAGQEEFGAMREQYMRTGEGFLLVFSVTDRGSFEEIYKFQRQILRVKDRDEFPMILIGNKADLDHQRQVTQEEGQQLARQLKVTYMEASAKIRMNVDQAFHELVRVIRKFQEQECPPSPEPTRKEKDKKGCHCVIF
Sequence of UniProt Q15436 (Q15436 whole entry, looked up): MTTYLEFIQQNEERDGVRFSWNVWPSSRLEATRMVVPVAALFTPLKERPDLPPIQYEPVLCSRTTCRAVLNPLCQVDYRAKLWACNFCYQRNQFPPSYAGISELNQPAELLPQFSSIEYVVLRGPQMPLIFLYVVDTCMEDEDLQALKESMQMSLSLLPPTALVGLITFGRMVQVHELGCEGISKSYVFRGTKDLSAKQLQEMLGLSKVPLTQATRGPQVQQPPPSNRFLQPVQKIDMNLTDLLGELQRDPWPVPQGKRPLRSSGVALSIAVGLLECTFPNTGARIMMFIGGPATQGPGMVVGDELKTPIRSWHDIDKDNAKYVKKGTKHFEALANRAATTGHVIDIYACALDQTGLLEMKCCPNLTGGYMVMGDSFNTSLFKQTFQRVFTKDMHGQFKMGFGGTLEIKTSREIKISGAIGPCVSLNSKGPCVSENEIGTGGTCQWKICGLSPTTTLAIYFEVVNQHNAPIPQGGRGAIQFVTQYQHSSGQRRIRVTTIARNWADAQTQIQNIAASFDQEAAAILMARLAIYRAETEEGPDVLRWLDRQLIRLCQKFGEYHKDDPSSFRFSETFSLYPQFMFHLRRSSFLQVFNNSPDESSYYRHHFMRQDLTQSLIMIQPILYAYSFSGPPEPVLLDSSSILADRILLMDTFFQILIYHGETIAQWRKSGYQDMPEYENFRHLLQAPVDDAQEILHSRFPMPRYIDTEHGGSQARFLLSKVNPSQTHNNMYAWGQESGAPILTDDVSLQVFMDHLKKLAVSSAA
Sequence of UniProt O00584 (O00584 whole entry, looked up): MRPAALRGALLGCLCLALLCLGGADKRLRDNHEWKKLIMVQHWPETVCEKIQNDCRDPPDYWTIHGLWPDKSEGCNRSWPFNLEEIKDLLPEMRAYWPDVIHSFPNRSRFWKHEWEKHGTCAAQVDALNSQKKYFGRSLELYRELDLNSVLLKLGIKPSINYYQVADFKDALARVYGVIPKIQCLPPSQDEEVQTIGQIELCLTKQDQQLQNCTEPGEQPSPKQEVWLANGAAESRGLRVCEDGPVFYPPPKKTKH
Sequence of UniProt O95470 (O95470 whole entry, looked up): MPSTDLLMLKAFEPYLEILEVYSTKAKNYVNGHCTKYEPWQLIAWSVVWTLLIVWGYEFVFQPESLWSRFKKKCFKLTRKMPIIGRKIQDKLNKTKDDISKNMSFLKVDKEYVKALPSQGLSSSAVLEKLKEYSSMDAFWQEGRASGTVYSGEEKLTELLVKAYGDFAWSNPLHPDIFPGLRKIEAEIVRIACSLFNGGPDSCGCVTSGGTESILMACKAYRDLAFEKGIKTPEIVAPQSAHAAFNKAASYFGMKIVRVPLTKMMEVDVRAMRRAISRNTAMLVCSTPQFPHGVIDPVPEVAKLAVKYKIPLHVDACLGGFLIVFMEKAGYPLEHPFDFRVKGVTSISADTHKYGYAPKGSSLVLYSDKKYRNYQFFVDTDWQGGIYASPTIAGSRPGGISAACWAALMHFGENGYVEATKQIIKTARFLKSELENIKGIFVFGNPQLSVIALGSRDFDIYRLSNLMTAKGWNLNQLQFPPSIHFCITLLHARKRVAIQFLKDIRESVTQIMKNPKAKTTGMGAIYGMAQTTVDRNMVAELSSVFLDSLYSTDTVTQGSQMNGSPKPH
Sequence of UniProt Q7L4I2 (Q7L4I2 whole entry, looked up): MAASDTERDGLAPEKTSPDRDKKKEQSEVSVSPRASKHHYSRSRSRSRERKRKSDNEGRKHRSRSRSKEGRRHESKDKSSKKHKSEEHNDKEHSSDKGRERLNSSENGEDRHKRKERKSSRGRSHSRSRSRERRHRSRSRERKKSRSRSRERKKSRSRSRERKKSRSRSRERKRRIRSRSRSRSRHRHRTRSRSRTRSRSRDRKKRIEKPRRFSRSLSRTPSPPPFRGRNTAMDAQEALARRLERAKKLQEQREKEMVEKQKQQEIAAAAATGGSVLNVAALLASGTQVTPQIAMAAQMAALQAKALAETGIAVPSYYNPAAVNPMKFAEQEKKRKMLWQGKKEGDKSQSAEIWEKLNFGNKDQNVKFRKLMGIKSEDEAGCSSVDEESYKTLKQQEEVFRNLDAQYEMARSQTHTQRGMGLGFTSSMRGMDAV
Sequence of UniProt Q8TBN0 (Q8TBN0 whole entry, looked up): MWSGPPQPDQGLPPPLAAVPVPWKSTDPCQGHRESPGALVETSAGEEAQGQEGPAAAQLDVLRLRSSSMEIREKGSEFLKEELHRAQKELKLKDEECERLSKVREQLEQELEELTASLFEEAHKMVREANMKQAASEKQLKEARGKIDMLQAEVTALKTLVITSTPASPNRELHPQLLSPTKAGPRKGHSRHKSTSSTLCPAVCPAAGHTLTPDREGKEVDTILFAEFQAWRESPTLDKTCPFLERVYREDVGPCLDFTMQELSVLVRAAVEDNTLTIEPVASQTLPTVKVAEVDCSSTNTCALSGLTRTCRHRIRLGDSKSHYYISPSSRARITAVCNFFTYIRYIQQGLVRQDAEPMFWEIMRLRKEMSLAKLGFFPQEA
Sequence of UniProt Q96EV2 (Q96EV2 whole entry, looked up): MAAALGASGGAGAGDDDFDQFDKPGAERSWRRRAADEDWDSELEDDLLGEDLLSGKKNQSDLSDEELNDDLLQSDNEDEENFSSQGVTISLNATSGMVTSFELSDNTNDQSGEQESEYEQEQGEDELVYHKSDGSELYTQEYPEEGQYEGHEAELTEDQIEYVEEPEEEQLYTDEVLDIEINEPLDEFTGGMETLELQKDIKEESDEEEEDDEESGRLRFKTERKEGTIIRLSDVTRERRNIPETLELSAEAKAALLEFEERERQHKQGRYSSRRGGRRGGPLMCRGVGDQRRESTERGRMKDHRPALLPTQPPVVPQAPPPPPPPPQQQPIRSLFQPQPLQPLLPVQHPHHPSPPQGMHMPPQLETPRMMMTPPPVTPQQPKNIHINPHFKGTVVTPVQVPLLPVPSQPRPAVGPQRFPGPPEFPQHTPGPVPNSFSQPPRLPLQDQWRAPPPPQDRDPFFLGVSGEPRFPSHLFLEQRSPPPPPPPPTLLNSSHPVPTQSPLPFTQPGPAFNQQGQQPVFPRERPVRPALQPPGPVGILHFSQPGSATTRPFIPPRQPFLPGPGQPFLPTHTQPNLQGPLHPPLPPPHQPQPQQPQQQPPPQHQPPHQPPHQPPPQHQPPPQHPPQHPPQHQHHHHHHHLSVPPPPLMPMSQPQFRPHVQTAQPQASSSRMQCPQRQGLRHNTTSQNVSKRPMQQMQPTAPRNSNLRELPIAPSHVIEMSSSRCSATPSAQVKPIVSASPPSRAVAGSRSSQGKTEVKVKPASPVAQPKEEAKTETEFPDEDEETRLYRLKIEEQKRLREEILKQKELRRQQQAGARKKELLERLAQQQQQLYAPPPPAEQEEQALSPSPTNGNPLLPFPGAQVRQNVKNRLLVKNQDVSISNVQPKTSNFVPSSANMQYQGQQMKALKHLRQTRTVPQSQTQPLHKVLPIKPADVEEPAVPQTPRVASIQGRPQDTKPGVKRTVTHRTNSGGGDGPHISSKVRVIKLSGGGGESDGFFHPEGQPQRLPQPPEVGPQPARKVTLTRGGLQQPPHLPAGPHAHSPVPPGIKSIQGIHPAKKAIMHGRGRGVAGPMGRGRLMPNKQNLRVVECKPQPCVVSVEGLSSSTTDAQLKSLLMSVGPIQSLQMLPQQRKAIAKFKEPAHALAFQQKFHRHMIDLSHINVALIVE

Target	log2 fold change [1]	log2 fold change (volasertib)	log2 fold change [2]	log2 fold change (epoxomicin)	log2 fold change [3]	log2 fold change [4]	log2 fold change [5]	log2 fold change (rosiglitazone)	log2 fold change [6]	log2 fold change [7]
RPS4X (UniProt P62701)	0.173	0.419	0.056	-0.22	0.032	0.108	-0.089	-0.086	0.177	0.148
RBM12 (UniProt Q9NTZ6)	-0.181	-0.437 (active)	0.114	0.087	-0.08	-0.049	0.053	0.087	-0.033	-0.139
RBM33 (UniProt Q96EV2)	-0.101	-0.105	0.035	0.022	0.012	-0.005	-0.025	-0.024	0.023	0.004
RRAS2 isoform 4 (UniProt P62070)	0.061	0.124	-0.048	0.063	0.004	0.014	-0.013	0.019	-0.064	0.207 (active)
SART3, A0A499FI31	-0.235	-0.557 (active)	0.061	0.065	-0.008	-0.017	0.017	0.038	-0.056	-0.211
SESN2 (UniProt P58004)	-0.244	-0.522 (active)	0.165	0.083	0.061	-0.292	0.115	-0.081	0.015	-0.247
RNPS1 (UniProt Q15287)	0.062	-0.155	0.049	-0.126	-0.043	-0.008	0.031	-0.08	0.016	0.006
RPS18 (UniProt P62269)	0.158	0.3	-0.011	-0.111	-0.029	0.057	-0.036	-0.11	0.096	0.11
RBM25 (UniProt P49756)	0.024	-0.239	-0.019	0.015	-0.104	0.074	0.041	-0.019	0.086	-0.07
RANBP2 (UniProt P49792)	0.058	-0.006	-0.008	0	-0.063	0.099	0.026	0.03	-0.033	-0.052
RARS2 (UniProt Q5T160)	-0.121	-0.238 (active)	-0.003	0.04	0.013	-0.046	0.026	0.019	-0.065	-0.143
RSRC2 (UniProt Q7L4I2)	0.003	-0.032	-0.022	0.031	0.006	-0.043	0.007	0.008	-0.028	-0.025
RIC8A isoform 3 (UniProt Q9NPQ8)	-0.149	-0.526 (active)	0.11	0.061	-0.009	0.036	0.011	0.095	-0.005	-0.186
RPS20 isoform 2 (UniProt P60866)	0.114	0.31	-0.009	-0.103	-0.02	0.065	-0.03	-0.037	0.091	0.063
RAB5IF isoform 5 (UniProt Q9BUV8)	-0.025	0.036	-0.129	0.017	0.011	-0.056	-0.031	0.028	0.003	0.092
RBM8A (UniProt Q9Y5S9)	-0.051	-0.041	0.038	0.005	0.021	0.014	-0.037	-0.004	-0.035	0.065
SEC23A (UniProt Q15436)	0.149	-0.156	0.1	-0.016	0.017	-0.123	0.052	-0.011	-0.027	0.042
RNF14 (UniProt Q9UBS8)	-0.054	-0.288 (active)	0.037	-0.075	0.002	-0.032	-0.019	0.032	-0.049	-0.025
SGPL1 (UniProt O95470)	0	-0.04	-0.002	-0.066	0.01	0.009	-0.023	-0.061	0.047	0.189
RRAGC (UniProt Q9HB90)	-0.009	-0.003	-0.051	-0.045	0.041	0	-0.024	0.05	-0.067	-0.177
RAD51 (UniProt Q06609)	0.013	0.113	0.026	0.157	-0.029	-0.011	-0.024	-0.016	-0.075	0.051
RHOXF2 (UniProt Q9BQY4)	0.014	0.061	-0.046	0.024	-0.079	0.086	-0.028	-0.013	0.074	-0.073
RTN4IP1 (UniProt Q8WWV3)	-0.118	-0.196	-0.059	-0.02	0.009	-0.079	-0.003	0.965 (active)	-0.219	-0.12
RAB3IL1 (UniProt Q8TBN0)	-0.018	-0.136	-0.001	-0.001	-0.014	-0.15	0.009	0.029	-0.035	0.013
RPL38 (UniProt P63173)	0.076	0.187	0.033	-0.062	-0.022	-0.03	-0.02	-0.012	-0.004	0.052
RPS13 (UniProt P62277)	0.219	0.567	0.035	-0.324	0.055	0.236	-0.066	-0.12	0.219	0.243
RNASET2 (UniProt O00584)	-0.275 (active)	-0.196	0.023	-0.027	0.039	0.045	0.036	-0.006	-0.036	-0.413 (active)
RSRC1 (UniProt Q96IZ7)	0.01	0.056	-0.041	0.083	0.022	-0.021	-0.005	0.002	-0.01	-0.062
RAVER1 (UniProt E9PAU2)	-0.222	-1.93 (active)	0.13	0.147	-0.058	-0.006	0.174	0.056	-0.007	-0.375
RPS25 (UniProt P62851)	0.063	0.338	0.012	-0.172	0.034	0.134	-0.03	-0.062	0.122	0.146

— the supplement of paper PMC10849652
